PubChem BioAssay (Tox21)
Several values for one entry are separate records, joined by “and”; a condition that tells them apart may be missing. Equal values may be shown once. Inconclusive results are not listed. Activity calls are given as the source filed them. The call rests on the fitted dose curve; in most records, active means well fitted inhibition curve with a large enough effect in the repeat runs; inconclusive means weak or mixed curves, or effect the other way; inactive means no such curve, though single readings can be large or run the other way.

molecular target: Nuclear receptor ROR-gamma (Homo sapiens) (UniProt P51449); test: qHTS assay to identify small molecule antagonists of the retinoid-related orphan receptor gamma (ROR-gamma) signaling pathway (AID 1159521; further: nearly all actives have a fitted effect of over 50% in size; on activity change, negative = inhibition: top concentration of the series differs between compounds); conditions: Tet-on RORgamma CHO cells, RORE-luciferase, 16 h; series mostly up to 92.4 µM; activity change, negative = inhibition: at the top concentration
Source text: U.S. Tox21 Program National Center for Advancing Translational Sciences [NCATS] NIH Chemical Genomics Center [NCGC] U.S. Environmental Protection Agency [EPA] National Institutes of Environmental Health Sciences [NIEHS] National Toxicology Program [NTP] U.S. Food and Drug Administration [FDA] Tox21 Assay Overview: Nuclear steroid hormone receptors are involved in many biological processes including inflammatory responses, cell proliferation, and apoptosis. Environmental factors or compounds disrupting these nuclear receptor pathways and gene expression may promote susceptibility to immunotoxicants and autoimmune diseases. One important group of these expression factors are the retinoid-related orphan receptors. To assess compounds that may interfere with the retinoid-related orphan receptor gamma (ROR-gamma) transcription factor, a cell-based luciferase assay was used. The CHO cell-based assay utilizes a TET-inducible ROR expression factor and ROR response element-LUC reporter gene. Reporter gene activity was induced using Doxycycline Hyclate and measured after 16 hr incubation. Tet-on ROR gamma CHO cells were used to screen against the Tox21 10K compound library for ROR gamma antagonists by quantification of decreased reporter gene activity in terms of decreased luminescence.
Tox21 Assay Protocol Summary: Tet-on ROR gamma CHO cells were dispensed at 1,000 cells in 4 uL of culture medium per well into white wall/solid bottom 1536-well plates using a Multidrop Combi (Thermo Scientific, Waltham, MA) dispenser. Following incubation at 37 C and 5% CO2 for 4 hr, 23 nL of compounds dissolved in DMSO, positive controls or DMSO only were transferred by a Pintool station (Kalypsys, San Diego, CA) and after 2 hr incubation at 37 C, one ul of 1 uM (final concentration) of Doxycycline Hyclate was added to all the wells by using a Flying Reagent Dispenser (FRD) (Aurora Discovery, San Diego, CA). After 16 hr incubation at 37 C and 5% CO2, 5 uL of ONE-Glo reagent (Promega Corporation, Madison, WI) was added to each assay plate using FRD. After 30 min incubation at room temperature, luminescence was quantified on a ViewLux plate reader (Perkin Elmer, Waltham, MA).
On the % scale 0 is the no-effect control and ±100 the full control effect; potency means the concentration at half of the fitted maximal effect.

| Structure (SMILES) | activity change, negative = inhibition | Potency |
| --- | --- | --- |
| OC1CCCc2ccccc21 (stereo not given) | -17.3% (inactive) |  |
| COC(=O)c1ccccc1OC | 17.1% (inactive) |  |
| CCCCCCC1CCCC(=O)O1 (stereo not given) | -1.54% (inactive) |  |
| Cc1c(C)c2c(c(C)c1O)CC[C@@](C)(CCC[C@H](C)CCC[C@H](C)CCCC(C)C)O2 | 14.1% (inactive) |  |
| O=C(c1ccc(O)c(O)c1)c1ccc(O)cc1O |  | 21.6 µM (active) |
| COc1cc(C)ccc1O | -0.535% (inactive) |  |
| O=C(O)c1ccc2cc(C(=O)O)ccc2c1 | -18.4% (inactive) |  |
| Cc1ccc(C(=O)O)cc1 | 2.11% (inactive) |  |
| O[C@@H]([C@H](O)[C@H](O)CBr)[C@H](O)CBr | -17.8% (inactive) |  |
| Cc1c(C)c2c(c(C)c1OC(=O)c1cccnc1)CC[C@@](C)(CCC[C@H](C)CCC[C@H](C)CCCC(C)C)O2 | 4.02% [at 42.5 µM] (inactive) |  |
| c1ccc(C(O[C@@H]2CCCN(CCc3ccc4c(c3)OCO4)C2)c2ccccc2)cc1 |  | 61.1 µM (active) |
| CNc1ccc([N+](=O)[O-])cc1 | 74.8% (inactive) |  |
| O=C(/C=C/c1ccccc1)OC/C=C/c1ccccc1 | 6.86% (inactive) |  |
| CCCCCc1ccc(Cl)cc1 | -10.3% (inactive) |  |
| NC(=S)NC(N)=S | -26.3% (inactive) |  |
| OC[C@@H](O)[C@@H](O)CO | -12.1% (inactive) |  |
| CCCCOC(=O)CC | 21.1% (inactive) |  |
| C#Cc1ccc(-c2ccccc2F)cc1 | 26.1% [at 42.5 µM] (inactive) |  |
| C=C(C)c1cccc(C(=C)C)c1 | 15.4% (inactive) |  |
| O=C(/C=C/c1ccc(O)c(O)c1)O[C@@H](C(=O)O)[C@@H](OC(=O)/C=C/c1ccc(O)c(O)c1)C(=O)O | -2.31% (inactive) |  |

| Structure (SMILES) | activity change, negative = inhibition | Potency |
| --- | --- | --- |
| COc1c(C)c2c(c(O)c1C/C=C(\C)CCC(=O)OCCN1CCOCC1)C(=O)OC2 |  | 0.237 µM (active) |
| CCCCN(CCCC)CC(O)c1cc(Cl)cc2c1-c1ccc(Cl)cc1/C2=C/c1ccc(Cl)cc1 (stereo not given) |  | 29.8 µM (active) |
| Cc1cc(C(C#N)c2ccc(Cl)cc2)c(Cl)cc1NC(=O)c1cc(I)cc(I)c1O (stereo not given) |  | 29.8 µM (active) |
| Cc1nc2n(c(=O)c1CCN1CCC(c3noc4cc(F)ccc34)CC1)CCCC2 | -22.1% [at 42.5 µM] (inactive) |  |
| COc1cccc(OC)c1C(=O)O | 14.6% (inactive) |  |
| ClCCl | 12.4% (inactive) |  |
| CCc1oc2ccccc2c1C(=O)c1cc(I)c(O)c(I)c1 |  | 11.9 µM (active) |
| O=c1[nH]c(=O)n([C@H]2C[C@H](O)[C@@H](CO)O2)cc1F | -11.1% [at 42.5 µM] (inactive) |  |
| O=C(O)[C@H](O)[C@@H](O)[C@H](O[C@@H]1O[C@H](CO)[C@H](O)[C@H](O)[C@H]1O)[C@H](O)CO | -3.51% [at 42.5 µM] (inactive) |  |
| COCCOc1cc2cc(C(=O)NC3CCN(C(C)C)CC3)n(CC(=O)Nc3ccc(Cl)cn3)c2cn1 | -21.7% (inactive) |  |
| CN(C)c1ccc(C(=C2C=CC(=[N+](C)C)C=C2)c2ccc(N(C)C)cc2)cc1 |  | 1.36 µM (active) and 1.54 µM (active) and 2.66 µM (active) |
| CCCCCCCCCCCCCC[N+](C)(C)Cc1ccccc1 |  | 24.7 µM (active) and 26.6 µM (active) and 20 mM (active) |
| CCn1c2ccccc2c2cc([N+](=O)[O-])ccc21 | 8.07% (inactive) |  |
| CC/C=C\CCCCCO | 15.7% (inactive) |  |
| CC(=O)c1ccc(C(C)=O)cc1 | 3.48% (inactive) |  |
| CCC(C)n1ncn(-c2ccc(N3CCN(c4ccc(OC[C@H]5CO[C@](Cn6cncn6)(c6ccc(Cl)cc6Cl)O5)cc4)CC3)cc2)c1=O (stereo not given in full) |  | 1.19 µM (active) |
| CC(=O)Oc1cc2c(s1)CCN(C(C(=O)C1CC1)c1ccccc1F)C2 (stereo not given) | -19.7% [at 42.5 µM] (inactive) |  |
| Cc1ccc(C(C)C)cc2c(C)ccc1-2 | 34.8% [at 42.5 µM] (inactive) |  |
| CCCC[P+](C)(CCCC)CCCC | -4.79% (inactive) |  |
| CCN(CCN)c1cccc(C)c1 |  | inactive |
